Measured values published in PubChem BioAssay AID1159580 (chemical genetic matrix, 2015).
The whole screen tested about 5,500 compounds, of which about 2,000 (36%) were called active. Another 18% or so got no clear call; they are omitted. Cut-off read from the data, not from the text of the source: active = normalized growth mostly below about 0.91 (no sharp cut-off); inconclusive = no clear call, values can overlap the other calls; inactive = mostly above about 0.92. This is one part of the list.

Test: chemical genetic growth profiling, strain panel (AID 1159580);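 note: tested at 20 µM; growth read once vehicle control cultures reached saturation at 30 °C; 1 = growth at the plate median or of vehicle wells; lower values mean less growth of the strain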
Conditions: growth OD

Measured: normalized growth

CCN(CC)C(C)CN1c2ccccc2Sc2ccccc21 (configuration not stated)
inactive: S. cerevisiae deletion strains, locus YJR075W, strain HOC1, hits give low values 0.937 | S. cerevisiae deletion strains, locus YKL009W, strain mrt4, hits give low values 0.888 | S. cerevisiae deletion strains, locus YKL068W, hits give low values 0.965 | S. cerevisiae deletion strains, locus YKL085W, strain MDH1 (second series), hits give low values 0.972 | S. cerevisiae deletion strains, locus YKL085W, strain MDH1, hits give low values 0.972 | S. cerevisiae deletion strains, locus YKL160W, strain elf1, hits give low values 0.907 | S. cerevisiae deletion strains, locus YKL190W, strain CNB1, hits give low values 0.985 | S. cerevisiae deletion strains, locus YKR001C, strain vps1, hits give low values 1.02 | S. cerevisiae deletion strains, locus YKR026C, strain gcn3, hits give low values 1.01 | S. cerevisiae deletion strains, locus YKR091W, strain srl3, hits give low values 0.986 | S. cerevisiae deletion strains, locus YLL001W, strain dnm1, hits give low values 0.911 | S. cerevisiae deletion strains, locus YLL026W, hits give low values 0.962 | S. cerevisiae deletion strains, locus YLL041C, strain sdh2, hits give low values 0.981 | S. cerevisiae deletion strains, locus YLR027C, strain aat2, hits give low values 0.961 | S. cerevisiae deletion strains, locus YLR039C, strain RIC1, hits give low values 1.1 | S. cerevisiae deletion strains, locus YLR058C, strain SHM2, hits give low values 0.963 | S. cerevisiae deletion strains, locus YLR102C, strain apc9, hits give low values 0.965 | S. cerevisiae deletion strains, locus YLR113W, strain HOG1, hits give low values 1.08 | S. cerevisiae deletion strains, locus YLR221C, strain rsa3, hits give low values 0.949 | S. cerevisiae deletion strains, locus YLR258W, strain gsy2, hits give low values 0.922 | S. cerevisiae deletion strains, locus YLR262C, strain YPT6 (second series), hits give low values 1.05 | S. cerevisiae deletion strains, locus YLR262C, strain YPT6, hits give low values 1.17 | S. cerevisiae deletion strains, locus YLR268W, strain sec22, hits give low values 0.924 | S. cerevisiae deletion strains, locus YLR330W, strain CHS5, hits give low values 0.975 | S. cerevisiae deletion strains, locus YLR342W, strain FKS1 (second series), hits give low values 0.895 | S. cerevisiae deletion strains, locus YLR357W, strain rsc2, hits give low values 1.01 | S. cerevisiae deletion strains, locus YLR370C, strain arc18, hits give low values 0.952 | S. cerevisiae deletion strains, locus YLR371W, strain rom2, hits give low values 0.955 | S. cerevisiae deletion strains, locus YLR384C, strain iki3, hits give low values 1 | S. cerevisiae deletion strains, locus YLR418C, strain cdc73, hits give low values 0.844 | S. cerevisiae deletion strains, locus YML016C, strain PPZ1, hits give low values 0.985 | S. cerevisiae deletion strains, locus YML032C, strain rad52, hits give low values 0.951 | S. cerevisiae deletion strains, locus YML120C, strain ndi1, hits give low values 1 | S. cerevisiae deletion strains, locus YML124C, strain tub3, hits give low values 0.964 | S. cerevisiae deletion strains, locus YMR058W, strain fet3, hits give low values 0.933 | S. cerevisiae deletion strains, locus YMR078C, strain ctf18, hits give low values 0.959 | S. cerevisiae deletion strains, locus YMR125W, strain sto1, hits give low values 1 | S. cerevisiae deletion strains, locus YMR129W, hits give low values 0.995 | S. cerevisiae deletion strains, locus YMR205C, strain PFK2, hits give low values 0.912 | S. cerevisiae deletion strains, locus YMR223W, strain ubp8, hits give low values 0.944 | S. cerevisiae deletion strains, locus YMR231W, strain pep5, hits give low values 1.01 | S. cerevisiae deletion strains, locus YMR263W, strain SAP30, hits give low values 0.952 | S. cerevisiae deletion strains, locus YMR307W, strain GAS1, hits give low values 0.902 | S. cerevisiae deletion strains, locus YNL067W, strain RPL9B, hits give low values 0.91 | S. cerevisiae deletion strains, locus YNL071W, strain lat1, hits give low values 0.99 | S. cerevisiae deletion strains, locus YNL128W, strain TEP1, hits give low values 0.987 | S. cerevisiae deletion strains, locus YNL153C, strain GIM3, hits give low values 0.963 | S. cerevisiae deletion strains, locus YNL183C, strain NPR1, hits give low values 0.961 | S. cerevisiae deletion strains, locus YNL233W, strain BNI4, hits give low values 0.948 | S. cerevisiae deletion strains, locus YNL248C, strain rpa49, hits give low values 0.954 | S. cerevisiae deletion strains, locus YNL250W, strain rad50, hits give low values 0.98 | S. cerevisiae deletion strains, locus YNL271C, strain bni1, hits give low values 0.971 | S. cerevisiae deletion strains, locus YNL298W, strain CLA4, hits give low values 0.959 | S. cerevisiae deletion strains, locus YNL322C, strain KRE1 (second series), hits give low values 0.96 | S. cerevisiae deletion strains, locus YNL322C, strain KRE1, hits give low values 0.986 | S. cerevisiae deletion strains, locus YNR049C, strain mso1, hits give low values 0.985 | S. cerevisiae deletion strains, locus YNR052C, strain pop2, hits give low values 0.967 | S. cerevisiae deletion strains, locus YOL012C, strain htz1 1 | S. cerevisiae deletion strains, locus YOL147C, strain pex11, hits give low values 0.961 | S. cerevisiae deletion strains, locus YOR001W, strain rrp6, hits give low values 0.97 | S. cerevisiae deletion strains, locus YOR061W, strain CKA2, hits give low values 0.988 | S. cerevisiae deletion strains, locus YOR069W, strain VPS5, hits give low values 0.985 | S. cerevisiae deletion strains, locus YOR070C, strain gyp1, hits give low values 0.933 | S. cerevisiae deletion strains, locus YOR080W, strain dia2, hits give low values 1 | S. cerevisiae deletion strains, locus YOR136W, strain idh2, hits give low values 0.965 | S. cerevisiae deletion strains, locus YOR144C, strain elg1, hits give low values 0.955 | S. cerevisiae deletion strains, locus YOR184W, strain ser1, hits give low values 0.94 | S. cerevisiae deletion strains, locus YOR231W, strain MKK1, hits give low values 1.04 | S. cerevisiae deletion strains, locus YOR265W, strain rbl2, hits give low values 0.986 | S. cerevisiae deletion strains, locus YOR290C, strain snf2, hits give low values 0.89 | S. cerevisiae deletion strains, locus YOR316C, strain cot1, hits give low values 0.942 | S. cerevisiae deletion strains, locus YPL055C, strain LGE1, hits give low values 0.89 | S. cerevisiae deletion strains, locus YPL106C, strain sse1, hits give low values 0.927 | S. cerevisiae deletion strains, locus YPL240C, strain hsp82, hits give low values 0.977 | S. cerevisiae deletion strains, locus YPL241C, strain CIN2, hits give low values 0.996 | S. cerevisiae deletion strains, locus YPL256C, strain CLN2, hits give low values 1.05 | S. cerevisiae deletion strains, locus YPR119W, strain clb2, hits give low values 0.954 | S. cerevisiae deletion strains, locus YPR141C, strain kar3, hits give low values 0.957 | S. cerevisiae deletion strains, locus YPR163C, strain tif3, hits give low values 0.949 | S. cerevisiae deletion strains, locus YPR167C, strain met16, hits give low values 0.936 | S. cerevisiae deletion strains, strain wtn01, hits give low values 0.957 | S. cerevisiae strains, strain wild type, hits give low values 1
active: S. cerevisiae deletion strains, locus YLR320W, strain mms22, hits give low values 0.875 | S. cerevisiae deletion strains, locus YLR342W, strain FKS1, hits give low values 0.879 | S. cerevisiae deletion strains, locus YNL209W, strain ssb2, hits give low values 0.891 | S. cerevisiae deletion strains, locus YNL307C, strain MCK1, hits give low values 0.89 | S. cerevisiae deletion strains, locus YOL006C, strain TOP1, hits give low values 0.458 | S. cerevisiae deletion strains, locus YOR083W, strain WHI5, hits give low values 0.841 | S. cerevisiae deletion strains, locus YOR106W, strain vam3, hits give low values 0.803 | S. cerevisiae deletion strains, locus YOR270C, strain vph1, hits give low values 0.67 | S. cerevisiae deletion strains, locus YPL051W, strain arl3, hits give low values 0.831 | S. cerevisiae deletion strains, locus YPL078C, strain atp4, hits give low values 0.87
